Screening data: PubChem, Broad Institute
The list is not random: actives were taken first. Their share in the collection is about 2.4%.
C diff growth – inhibitors of Clostridium difficile growth; 86,000 tested, 0.25% active; Clostridium difficile clinical isolate growth, OD600, 24 h; active compounds read low; growth activity, negative = inhibition, % at 16 µg/mL (by protocol); AID 1259249;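 active = mean growth activity at or below -80% and every replicate also at or below -80%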;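 note: 0% = DMSO wells and -100% = levofloxacin 16 µg/mL wells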
Pf Dd2 growth – P. falciparum Dd2 growth inhibition. SYBR Green, 72 h; active compounds read low. activity change, % at 10 µM. 94,000 tested, 2.3% active; in the data active = activity change below about -80%
* hit, by the source's call; x = no result shown.

SMILES	C diff growth	Pf Dd2 growth
COc1ccc2c3c(n(C)c2c1)[C@H](CO)N(C(=O)Cc1ccccc1)CC31CN(C(=O)Cc2ccccc2)C1	9.3	-83.1*
O=C(NCC[C@H]1CC[C@@H](NS(=O)(=O)c2ccc(F)cc2)[C@H](CO)O1)c1ccccc1F	-7.2	-0.9
COc1ccc(C#Cc2ccc([C@H]3[C@@H](CO)N4CCCCN(Cc5ccncc5)C[C@H]34)cc2)cc1	1.1	-83.4*
Cc1ccc(S(=O)(=O)N(C)C[C@H]2OCc3ccccc3-c3c(n(C)c4ccccc34)C(=O)N([C@@H](C)CO)C[C@@H]2C)cc1	x	-91.7*
CC(C)C#Cc1ccc2c(c1)O[C@@H](CN(C)C(=O)C1CCCCC1)[C@H](C)CN([C@H](C)CO)S2(=O)=O	42.6	-82.6*
C[C@H](CO)N1C[C@H](C)[C@H](CN(C)Cc2cccc(C(F)(F)F)c2)OCc2ccccc2-c2ccccc2C1=O	9.3	-74.6
O=S(=O)(N[C@@H]1CC[C@H](CCn2cc(-c3ccc(F)cc3)nn2)O[C@@H]1CO)c1ccccc1F	-13.0	-24.5
COC(=O)[C@H]1[C@H](CO)[C@H]2Cn3c(ccc(-c4ccccc4)c3=O)[C@H]2N1S(C)(=O)=O	-2.7	0.2
CN1c2ccc(Br)cc2[C@@H]2[C@@H](CCN2C(=O)Nc2ccc(F)cc2)[C@H]1CO	-98.3*	10.8
COc1ccc2c3c([nH]c2c1)[C@H](CO)N(C(=O)C1CCOCC1)CC31CN(C)C1	x	29.0
COc1ccc2c3c(n(C)c2c1)[C@H](CO)N(Cc1ccc(F)cc1)CC31CCN(CC2CCOCC2)CC1	4.8	-22.0
CO[C@@H]1CN(C)C(=O)c2ccc(NC(=O)c3ccc(-c4ccccc4)cc3)cc2OC[C@@H](C)NC[C@H]1C	41.7	-86.8*
COc1ccc(NC(=O)N2CC3(C2)CN(C(=O)C2CCC2)[C@H](CO)c2c3c3ccc(OC)cc3n2C)cc1	-2.4	-88.0*
COc1ccc(NC(=O)Nc2ccc3c(c2)C(=O)N([C@@H](C)CO)C[C@@H](C)[C@@H](CN(C)S(=O)(=O)c2ccc(OC)cc2)OCCCC[C@H](C)O3)cc1	6.0	9.9
COc1ccccc1S(=O)(=O)N(C)C[C@H]1OCc2ccccc2-c2c(n(C)c3ccccc23)C(=O)N([C@@H](C)CO)C[C@@H]1C	4.8	-86.6*
CCCC#Cc1ccc([C@@H]2[C@@H](C#N)N(C(=O)C3CCCC3)[C@H]2CO)cc1	-5.4	-22.6
Cc1ccc(S(=O)(=O)N(C)C[C@@H]2OCCCC[C@H](C)Oc3ccc(NC(=O)c4ccccc4)cc3C(=O)N([C@H](C)CO)C[C@H]2C)cc1	x	-81.0*
C[C@H](CO)N1C[C@H](C)[C@H](CN(C)Cc2ccncc2)Oc2ccc(NS(=O)(=O)c3ccc(Cl)cc3)cc2C1=O	4.7	-7.0
COc1ccc2c3c([nH]c2c1)[C@H](CO)N(S(C)(=O)=O)CC31CN(CC2CC2)C1	-0.7	49.0
C[C@@H]1CCCCO[C@H](CN(C)S(=O)(=O)c2ccccc2)[C@H](C)CN([C@@H](C)CO)C(=O)c2cc(NC(=O)c3ccccc3)ccc2O1	x	-55.8
COc1cccc(/C=C/C=O)c1	-7.0	x
CNC[C@@H]1Oc2ccc(NS(=O)(=O)c3cn(C)cn3)cc2CC(=O)N([C@H](C)CO)C[C@H]1C	-3.4	44.6
C[C@H]1CN([C@@H](C)CO)C(=O)c2cc(C#Cc3cccc(F)c3)cnc2O[C@H]1CN(C)C(=O)c1ccccc1F	8.9	-82.3*
O=C(C[C@H]1C[C@H]2c3cc(NC(=O)c4ccc5c(c4)OCO5)ccc3O[C@H]2[C@@H](CO)O1)NCCc1ccccc1	x	-44.3
CO[C@H](CN(C)C(=O)c1ccc2c(c1)OCO2)[C@@H](C)CN([C@H](C)CO)S(=O)(=O)c1ccccc1	x	14.9
SMILES	C diff growth	Pf Dd2 growth
CNC[C@H]1OCCCC[C@H](C)Oc2ccc(NS(=O)(=O)c3c(C)noc3C)cc2C(=O)N([C@H](C)CO)C[C@H]1C	1.6	-13.3
Cc1noc(C)c1NC(=O)N(C)C[C@H]1OCCCC[C@@H](C)Oc2ccc(NS(=O)(=O)c3c(C)noc3C)cc2C(=O)N([C@@H](C)CO)C[C@H]1C	1.1	9.6
COCC(=O)N1CC2(C1)CN(Cc1ccccc1Cl)[C@@H](CO)c1[nH]c3cc(OC)ccc3c12	-1.1	-36.7
C[C@@H]1CN([C@@H](C)CO)C(=O)Cc2cc(NC(=O)Cc3cn(C)c4ccccc34)ccc2O[C@H]1CN(C)Cc1ccc(Cl)c(Cl)c1	6.5	-81.7*
N#C[C@@H]1[C@@H](c2ccc(C#Cc3ccccc3F)cc2)[C@H](CO)N1C(=O)C1CCCC1	46.8	-43.4
CC(C)(C)S(=O)N1Cc2cc(C(=O)NCc3ccc4c(c3)OCO4)nc(-c3cccc(-c4cc5ccccc5o4)c3)c2[C@H]1CCO (stereo not given in full)	-3.7	-93.3*
C[C@H]1CN([C@@H](C)CO)S(=O)(=O)c2ccc(-c3ccncc3)cc2O[C@@H]1CN(C)Cc1ccc(Oc2ccccc2)cc1	34.6	-78.7
